Many of the other results were omitted from the sample, so hits are more common in it than they were.
EZH2 inh: EZH2/PRC2 methyltransferase inhibitors, primary screen, biochemical, DELFIA time-resolved fluorescence, single point; 57,000 compounds, 0.35% hits; Histone-lysine N-methyltransferase EZH2 (Homo sapiens), Q15910; PRC2 H3K27 methylation, DELFIA TRF, 1 h; inhibition, % at 12.5 µM; AID 651548, 2012;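 active = mean inhibition of replicates at least 50% and every single replicate also reaching 50%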;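 also: dimethyl H3K27 on biotinylated H3 21-44 peptide detected by antibody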
Target sequence (Q15910 whole entry, looked up): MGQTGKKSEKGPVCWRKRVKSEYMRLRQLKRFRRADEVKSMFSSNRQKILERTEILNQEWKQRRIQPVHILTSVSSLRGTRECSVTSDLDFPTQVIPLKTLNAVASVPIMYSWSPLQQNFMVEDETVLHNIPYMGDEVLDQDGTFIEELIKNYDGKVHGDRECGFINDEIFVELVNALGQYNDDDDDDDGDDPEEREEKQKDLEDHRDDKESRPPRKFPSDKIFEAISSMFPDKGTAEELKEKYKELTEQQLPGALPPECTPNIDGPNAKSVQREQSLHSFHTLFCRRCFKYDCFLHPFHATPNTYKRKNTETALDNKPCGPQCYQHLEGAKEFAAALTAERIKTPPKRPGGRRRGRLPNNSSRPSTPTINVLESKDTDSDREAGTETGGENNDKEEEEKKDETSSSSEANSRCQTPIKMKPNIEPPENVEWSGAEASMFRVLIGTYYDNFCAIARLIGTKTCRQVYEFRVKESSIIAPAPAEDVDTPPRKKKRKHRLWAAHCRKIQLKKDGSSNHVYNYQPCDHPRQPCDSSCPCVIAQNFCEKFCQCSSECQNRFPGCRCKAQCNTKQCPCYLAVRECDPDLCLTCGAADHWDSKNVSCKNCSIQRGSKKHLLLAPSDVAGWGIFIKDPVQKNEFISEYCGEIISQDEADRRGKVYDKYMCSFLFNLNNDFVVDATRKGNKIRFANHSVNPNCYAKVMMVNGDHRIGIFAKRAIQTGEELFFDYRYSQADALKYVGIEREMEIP
Each line names hits and unclear results; the compound was inactive in the other large screens.

C=C[C@](C)(CC[C@@]1(C)[C@H](C)C[C@H](O[C@@H]2O[C@@H](C)[C@H](O[C@@H]3O[C@H](COC(C)=O)[C@@H](O)[C@H](O)[C@H]3O)[C@@H](O)[C@H]2O)[C@@]2(C)C(C)=CCC[C@H]12)O[C@@H]1O[C@H](C)[C@H](O[C@@H]2O[C@@H](C)[C@H](O)[C@@H](O)[C@H]2O)[C@H](O)[C@H]1O	none
O=C(Nc1ccccc1[N+](=O)[O-])c1cccc(S(=O)(=O)Nc2ccccc2)c1	none
COc1cc(C[C@H]2CO[C@H](c3ccc(O[C@@H]4O[C@H](CO)[C@@H](O)[C@H](O)[C@H]4O)c(OC)c3)[C@H]2CO)ccc1O	EZH2 inh 100
CC(C)(C)[S@@](=O)N1Cc2cc(C(=O)NCCc3ccncc3)nc(-c3cccc(-c4ccc(C#N)cc4)c3)c2[C@H]1CCO	EZH2 inh 50
Cc1ccc2nc(-c3ccccn3)cc(C(=O)NCc3cnn(C)c3)c2c1	none
C[C@@H]1O[C@@H](O[C@H]2[C@@H]3C=CO[C@@H](O[C@@H]4O[C@H](CO)[C@@H](O)[C@H](O)[C@H]4O)[C@@H]3[C@@]3(CO)O[C@@H]23)[C@H](OC(=O)/C=C/c2ccc(O)c(O)c2)[C@H](O)[C@H]1O	none
C[C@@H]1CC[C@]2(C(=O)OC3OC(CO)C(OC4OC(CO)C(O)C(O)C4O)C(O)C3O)CC[C@]3(C)C(=CCC4[C@@]5(C)CC[C@H](O)[C@](C)(C(=O)O)C5CC[C@]43C)C2[C@]1(C)O (some centres undefined)	EZH2 inh 60
O=C1O[C@H](c2ccccc2)[C@H](c2ccccc2)N2[C@H]1[C@@H](C(=O)Nc1nc3ccccc3s1)[C@]1(C(=O)Nc3ccc(C#CC4(O)CCCCCC4)cc31)[C@H]2c1ccc(OCCO)cc1	none
CCCCCCCCC(=O)NCc1cc(OC)c(O)cc1I	none
C[C@@H]1CN([C@H](C)CO)C(=O)c2cc(NS(=O)(=O)c3cccs3)ccc2O[C@@H]1CN(C)Cc1ccc(-c2ccccc2)cc1	EZH2 inh 54
O=C(CSc1nc(-c2ccccc2)cs1)Nc1ccc(Cl)cc1Cl	none
Cc1ccc(N(CC(N)=O)S(C)(=O)=O)c(C)c1	none
CCOC(=O)[C@H](Cc1ccccc1)NC(=O)CN=[N+]=[N-]	none
CN(C)CCCOc1ccc(/C=N/NC(=O)CCCCCCC(=O)Nc2ccccc2O)cc1	none
O=C(OCc1nc2ccccc2s1)c1ccco1	none
CC(=O)c1cc(C)c(O)c(COC2OC(CO)C(O)C(O)C2O)c1O (centres undefined)	none
COCCOC(=O)N1C(=O)[C@@]2(c3cc(C#CCC(C(=O)OC)C(=O)OC)ccc31)[C@H](c1ccccc1OCCO)N1[C@H](c3ccccc3)[C@H](c3ccccc3)OC(=O)[C@H]1[C@@H]2C(N)=O	none
C[C@H](CO)N1C[C@H](C)[C@H](CN(C)Cc2cccc(F)c2)Oc2cc(C#CC3CC3)ccc2S1(=O)=O	EZH2 inh 84
Clc1nc(NC2CCCCC2)c2cc(Br)ccc2n1	none
O=C(CSc1nc(-c2ccccc2)cc(C(F)(F)F)n1)Nc1cccc(Cl)c1Cl	none
Cc1c(NC(=O)c2ncn[nH]2)cccc1-c1nc2cc(Cl)ccc2o1	none
Cc1cc(NC(=O)c2nn3c(C(F)(F)F)cc(-c4ccccc4)nc3c2Cl)n(-c2ccccc2)n1	none
O=C(NCSCc1cccc(C(F)(F)F)c1)Nc1ccc(F)c(Cl)c1	EZH2 inh 56
O=C(Nc1ccc(OCc2nc3ccccc3s2)cc1)c1cccc(I)c1	none
COC(=O)C1=CO[C@@H](O[C@@H]2O[C@H](CO)[C@@H](O)[C@H](O)[C@H]2O)C2C1CCC2(C)O (some centres undefined)	none
O=C(CC1C(=O)N(c2ccc(F)cc2)C(=S)N1CCN1CCOCC1)Nc1ccc(F)cc1 (centres undefined)	none
COCc1cc(O)c(O)c(O)c1-c1c(COC)cc(O)c(O)c1O	EZH2 inh 88
N#Cc1nc(-c2ccccc2Cl)oc1NCCCN1CCOCC1	none
OC[C@H]1O[C@@H](OC(CCCCc2ccc(O)cc2)CCc2ccc(O)cc2)[C@H](O)[C@@H](O)[C@@H]1O (some centres undefined)	EZH2 inh 73
C=CCOC(=O)[C@H]1[C@@H]2C(=O)O[C@@H](c3ccccc3)[C@@H](c3ccccc3)N2[C@@H](c2ccc(OCCOC(=O)[C@@H]3C[C@@H]4C(=O)N5CCC[C@H]5C(=O)N4[C@@H]3c3cccc(OCCO)c3)cc2)[C@]12C(=O)Nc1ccc(I)cc12	none
C[C@H]1CN([C@@H](C)CO)S(=O)(=O)c2ccc(C3=CCCCC3)cc2O[C@H]1CN(C)Cc1ccccc1	EZH2 inh 56
O=C(O)CC(CCc1ccccc1)OC1OC(CO)C(O)C(O)C1O (centres undefined)	EZH2 inh 98
COc1ccccc1-n1c(SCC(=O)N(c2ccccc2)c2ccccc2)nc2ccccc2c1=O	none
CS(=O)(=O)N(CC(=O)Nc1cccc(Cl)c1)c1ccc(Br)cc1	none
NC(=O)C1CCN(C(=O)CSc2nc(-c3ccccc3)cc(=O)[nH]2)CC1	none
O=C(CCCCCC(=O)Nc1ccccc1O)N/N=C/c1ccc[nH]1	none
C[C@H]1CN([C@@H](C)CO)S(=O)(=O)c2ccc(-c3ccccc3)cc2O[C@H]1CN(C)Cc1cccc(F)c1	none
COC(=O)C1=CO[C@@H](O[C@@H]2O[C@H](CO)[C@@H](O)[C@H](O)[C@H]2O)[C@H]2[C@@H]1[C@H](OC(=O)/C=C/c1ccc(O)cc1)C[C@]2(C)OC(C)=O	none
NC(N)=NS(=O)(=O)c1ccc(NC(=O)OC2CCCC2)cc1	none
C[C@H](CO)N1C[C@H](C)[C@@H](CN(C)Cc2ccc(-c3ccccc3)cc2)Oc2ccc(NS(=O)(=O)c3cccs3)cc2C1=O	none
COc1ccc([Si](C)(C)[C@@H]2[C@@H](CC(=O)N3Cc4ccccc4C[C@H]3CO)O[C@]3(C(=O)N(C)c4c(Br)cc(C)cc43)[C@H]2C)cc1	none
O=C(CCCCCC(=O)N/N=C/c1cccc(Br)c1)NO	none
COc1ccc(OCC(=O)Nc2sc3c(c2C#N)CCC3)cc1	none
Clc1ccc2nc(SCc3csc(Nc4ccccc4)n3)oc2c1	none
O=C(COc1ccc(C2CCCCC2)cc1)Nc1cccc2ncccc12	none
Cc1cc(-c2ccc(N=Nc3cc(S(=O)(=O)O)c4ccccc4c3N)c(C)c2)ccc1N=Nc1cc(S(=O)(=O)O)c2ccccc2c1N	EZH2 inh 99
C[C@H](CO)N1C[C@H](C)[C@H](CN(C)Cc2ccccc2)Oc2cc(C3=CCCCC3)ccc2S1(=O)=O	none
COCCOC(=O)N1C(=O)[C@@]2(c3cc(C#CCC(C(=O)OC)C(=O)OC)ccc31)[C@H](C(=O)N1CCc3cc(OC)c(OC)cc3C1)[C@H]1C(=O)O[C@H](c3ccccc3)[C@H](c3ccccc3)N1[C@@H]2c1ccccc1OCCO	none
CCOC(=O)C(C)Sc1nc2ccc(I)cc2c(=O)n1-c1ccccc1OC (centres undefined)	none
CCOc1ccc2nc(NS(=O)(=O)c3ccc(C)c([N+](=O)[O-])c3)sc2c1	EZH2 inh 51
C[C@@H]1CN([C@H](C)CO)S(=O)(=O)c2ccc(C#CC3CC3)cc2O[C@H]1CN(C)Cc1cccc(F)c1	none
Nc1ncnc(Sc2nc3ccccc3s2)c1[N+](=O)[O-]	none
CCCOc1ccc(Oc2nc(NC(C)(C)C)nc(N3CCOCC3)n2)nn1	none
C/C=C/[C@H](CC(=O)N1Cc2ccccc2C[C@H]1CO)[Si](C)(C)c1ccc(OC)cc1	EZH2 inh 57
O=C(CSc1nnc(-c2ccco2)n1-c1ccccc1)c1ccc(F)cc1	none
O=C(CCCCC(=O)N/N=C/c1ccc(-c2ccccc2)c(F)c1)NO	none
Cc1cc(C)c(C#N)c(SCC(=O)Nc2sc3c(c2C#N)CCC3)n1	none
COc1cc(O)cc2c1C(=O)OC(C)C2 (centres undefined)	none
COc1cccc(C(=O)OCc2nc3ccccc3s2)c1	EZH2 inh 53

Screening results (PubChem)
